Screening results as filed in PubChem.
PKD1 kinase inh: inhibitors of human PKD1 kinase. Q15139. PKD1 kinase fluorescence polarization assay. inhibition, % (concentration not given with the values). actives 0.056% (n = 200,000)
VLA-4 inh: inhibition in a human VLA-4 binding assay | P13612 | VLA-4 expressing cells, ligand binding flow cytometry | inhibition, % (about 7 µM as worked out from the volumes in the protocol) | actives 0.2% (n = 330,000) | AID 2557
LANA-H2A inh: blocks KSHV LANA binding to histone H2A/H2B; actives 0.6% (n = 320,000); inhibition, % (test concentration not listed); cell-free LANA-H2A/H2B peptide, fluorescence polarization; Q9QR71; AID 2629; in the data active means inhibition mostly above about 10%, no sharp cut-off; inactive means mostly below about 6.7%
HDAC3 inhib: blocks human histone deacetylase 3 | inhibition, % at 8.3 µM | O15379 | recombinant HDAC3, fluorogenic peptide/trypsin coupled, fluorescence | actives 0.15% (n = 320,000); in the data active means inhibition above about 26%, passing the limit was not always enough
DSG3 Ab inh: human desmoglein-3 autoantibody binding inhibition | P32926 | DSG3-coupled beads, scFv-anti-DSG3-GFP binding, flow cytometry; active compounds read low | binding (percent of control), % at 10 µM | actives 0.48% (n = 310,000);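 active means binding more than 3 SD below its plate's average and above zero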;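 further: hits lower antibody fragment binding to DSG3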
GRK2 inh: human GRK2 inhibition via aptamer displacement | P25098 | bead flow cytometry, FAM-aptamer displacement from GRK2 | inhibition of aptamer binding, % at 10 µM | actives 0.59% (n = 330,000);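 active means inhibition of aptamer binding above 40%, roughly 3 SD of noise, on plates passing a quality check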;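 further: median bead fluorescence of bound FAM aptamer so fluorescent compounds give negative values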
Each line names hits and unclear results; the compound was inactive in the other large screens. A selection: hits, their analogues and other compounds. The true share with any hit is near 1.8%. Unless noted, no stated cut-off is given here; in the data, active means inhibition above about 50%; inactive means the rest.

O=C(N/C(=C\c1ccc([N+](=O)[O-])cc1)C(=O)N1CCCCC1)c1ccccc1	LANA-H2A inh 13
C[C@@]12CCC=C[C@H]1[C@H](c1ccc(F)c(/C=C/c3ccccc3)c1)N(Cc1ccccc1)C2=O	HDAC3 inhib 31 (no result: PKD1 kinase inh)
CC(=O)c1cc2c(cc1NC(=O)c1ccc(Cl)cc1)OCCO2	DSG3 Ab inh 31.1 (no result: PKD1 kinase inh)
CC(=O)N1CCc2c(sc(NC(=O)c3ccc([N+](=O)[O-])o3)c2C(N)=O)C1	none (no result: PKD1 kinase inh, VLA-4 inh, LANA-H2A inh, HDAC3 inhib, GRK2 inh)
Cc1cc(S(=O)(=O)N2CCN(CC(=O)NCCc3cccs3)CC2)ccc1Br	LANA-H2A inh active (no result: PKD1 kinase inh, DSG3 Ab inh)
CC[C@]12c3[nH]c4cc(CCC(=O)N(C)C)ccc4c3CCN1C(=O)[C@@H](CC(=O)NC(C)(C)C)C[C@@H]2C(=O)N1CCN(C(=O)C2CC2)CC1	none (no result: PKD1 kinase inh, VLA-4 inh, LANA-H2A inh, HDAC3 inhib)
CCCCCN(C(=O)COC(=O)c1ccc(C)cc1)c1c(N)n(CCCC)c(=O)[nH]c1=O	none (no result: PKD1 kinase inh, DSG3 Ab inh)
Cc1ccc(C(=O)COC(=O)c2c(C)cc(=O)oc2C)cc1[N+](=O)[O-]	none
COc1ccc(NC(=O)Nc2cccc3c2O[C@@H](CN(C)CC2CCCCC2)[C@@H](C)CN([C@H](C)CO)C3=O)cc1	none (no result: PKD1 kinase inh)
COc1cc(Cl)c(C)cc1NC(=O)COC(=O)C1=COCCO1	none (no result: PKD1 kinase inh)
CCOC(=O)CNC(=O)Cn1cnc2c(cnn2-c2ccc(C)cc2)c1=O	none (no result: PKD1 kinase inh)
CC[C@]12c3[nH]c4cc(-c5ccco5)ccc4c3CCN1C(=O)[C@@H](CC(=O)NCCc1ccccn1)C[C@@H]2C(=O)N1CCN(C(=O)c2ccco2)CC1	GRK2 inh 43 (no result: PKD1 kinase inh, VLA-4 inh, LANA-H2A inh, HDAC3 inhib)
O=C(c1ccccn1)N(CC1CCCO1)C1(C(=O)NC2CCCCC2)CCCCC1 (centres undefined)	LANA-H2A inh 24.9
